Screening results deposited in PubChem by several laboratories.
EP2 modulator – modulators of human EP2 prostaglandin E2 receptor; P43116; EP2-expressing cells, cAMP HTRF FRET, PGE2 co-stimulation; induction, % at 25 µM; 260,000 tested, 0.83% active; AID 940;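 active = compounds whose cAMP rise, as percent of the full-agonist control response, exceeds 60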;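 note: rat C6 glioma line stably carrying human EP2 under a CMV promoter; the protocol text gives 20 µM as final concentration; 100% = response of wells given 1 µM PGE2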
CHT allo act – allosteric activators of human choline transporter CHT; 310,000 tested, 0.49% active; Q9GZV3; CHT-expressing cells, membrane potential dye, choline EC20; stronger effect = higher value; LV-AA mutant CHT in HEK293 cells; B-score at 10 µM; AID 488977;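 active = initial fluorescence not abnormally high and integrated response B-score, plate-corrected, over 3 SD above library mean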
Target sequence (Q9GZV3 whole entry, looked up): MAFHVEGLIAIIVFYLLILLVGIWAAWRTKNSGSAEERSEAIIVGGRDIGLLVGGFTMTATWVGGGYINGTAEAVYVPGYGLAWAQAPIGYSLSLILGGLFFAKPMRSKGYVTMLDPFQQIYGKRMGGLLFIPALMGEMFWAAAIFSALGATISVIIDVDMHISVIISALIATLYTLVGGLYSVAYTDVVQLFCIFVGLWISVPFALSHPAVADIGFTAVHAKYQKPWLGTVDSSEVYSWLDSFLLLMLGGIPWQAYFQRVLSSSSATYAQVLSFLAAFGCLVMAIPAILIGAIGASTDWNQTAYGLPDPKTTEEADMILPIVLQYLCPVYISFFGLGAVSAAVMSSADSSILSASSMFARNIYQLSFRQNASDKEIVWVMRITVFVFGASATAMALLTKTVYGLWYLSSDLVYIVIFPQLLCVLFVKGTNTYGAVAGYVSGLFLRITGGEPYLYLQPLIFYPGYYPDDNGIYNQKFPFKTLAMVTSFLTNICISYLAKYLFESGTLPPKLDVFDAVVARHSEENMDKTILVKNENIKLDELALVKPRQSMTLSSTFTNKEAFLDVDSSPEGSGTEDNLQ
CHT block – human CHT choline transport inhibition | CHT-expressing cells, membrane potential dye, choline response; stronger effect = lower value | 310,000 tested, 0.86% active | Q9GZV3 | B-score at 10 µM;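 active = B-score over 3 SD under the library average, and starting fluorescence ratio not unusually high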;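 note: choline stimulus applied at its EC90 after an EC20 pre-addition; B-score computed on integrated fluorescence ratio after choline addition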
EP2 antag – inhibitors of human EP2 prostaglandin E2 receptor; P43116; C6 glioma cells expressing human EP2, cAMP TR-FRET; cells stimulated with saturating PGE2; inhibition, % at 25 µM; 260,000 tested, 0.52% active; AID 1422;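 active = percent inhibition above 40 after rounding to a whole number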;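 note: rat C6 glioma host cells with rolipram phosphodiesterase inhibitor present; the protocol text gives 20 µM as final concentration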
CHT activ conf – human CHT activation, confirmatory screen; shares compounds with CHT allo act; CHT-expressing cells, membrane potential dye fluorescence (FDSS); % of choline EC20–EC90 response window; HEK293 expressing CHT LV-AA mutant; choline added at its EC20; activation, % at 10 µM; 2,500 tested, 91% active; AID 504833;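 active = primary screen active, with duplicate mean activation above negative control mean plus 3 SD, cut at about 11% in these data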
HEK293 MP dye – counter-screen for CHT activators: effect in parental HEK293 cells; ratio readout change at 10 µM, hits read low; AID 623908; shares compounds with CHT allo act; membrane potential dye fluorescence (FDSS); measured after EC20 choline addition; 2,500 tested, 62% active;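 active = duplicate-averaged ratio beyond 3 SD from buffer wells, up or down, though filed actives are nearly all decreases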
The depositor's hits bear a star; i = inactive; nt = no result given. Sampled rows, rich in hits. Any-hit rate of the full collection: about 2.1%.

SMILES | EP2 modulator | CHT allo act | CHT block | EP2 antag | CHT activ conf | HEK293 MP dye
CCOC(=O)c1cccc(-[n+]2c(-c3ccccc3)cc(-c3ccccc3)cc2-c2ccccc2)c1 | nt | i | i | nt | nt | nt
O=[N+]([O-])c1ccc(N2CCCCC2)c2ncccc12 | 2.4 | i | i | 2.2 | nt | nt
O=[N+]([O-])c1ccc(N2CCCNCC2)c2ncccc12 | -39.4 | 9.25* | i | 10.2 | 48.1* | -88.6*
CC(=NCCCn1ccnc1)c1c(O)n(C)c(=O)n(C)c1=O | 22.7 | i | i | 4.2 | 48.4* | -33.5*
COc1ccc(C2=NCC(=O)N(CC(=O)NCc3cccs3)c3sc4c(c32)CCCC4)cc1 | -52.2 | nt | nt | 5.0 | nt | nt
Nc1ccc2ccc3cccc[n+]3c2c1 | nt | i | i | nt | nt | nt
C[n+]1c(-c2ccccc2)c2cc(N)ccc2c2ccc(N)cc21 | nt | 9.25* | i | nt | 37.9* | -77.1*
COc1ccccc1CNC(=O)CN1C2CCC1CC(O)(c1ccco1)C2 (stereo unspecified) | -3.5 | nt | nt | nt | nt | nt
O=C(C1CC1)N1CCCc2cc(C(O)CN3CC=C(c4ccc(F)cc4)CC3)ccc21 (stereo unspecified) | -88.4 | nt | nt | 4.6 | nt | nt
Cc1ccc(-c2cc(-c3ccc(C)cc3)[n+](-c3ccc(C(=O)[O-])cc3)c(-c3ccc(C)cc3)c2)cc1 | nt | 9.72* | i | nt | 11.6* | -34.9*
CCOC(=O)c1ccc(-[n+]2c(-c3ccccc3)cc(-c3ccccc3)cc2-c2ccccc2)cc1 | nt | 7.66* | i | nt | 62.9* | i
CCCCn1c(O)c(C(C)=NCCCn2ccnc2)c(=O)[nH]c1=O | 13.0 | i | i | 4.6 | nt | nt
Cn1ccnc1C1(O)CC2CCC(C1)N2CC(=O)NCCc1ccccc1 (stereo unspecified) | 37.2 | nt | nt | nt | nt | nt
